Most compounds without a hit are left out; they make up all but 0.28% or so of the library.
mcGAS inh: mouse cGAS inhibition by luminescence; recombinant cGAS, Kinase-Glo ATP depletion luminescence; Q8C6L5; AID 1259399; inhibition, % at 12.5 µM; actives 0.15% (n = 160,000)
Target sequence (Q8C6L5 whole entry, looked up): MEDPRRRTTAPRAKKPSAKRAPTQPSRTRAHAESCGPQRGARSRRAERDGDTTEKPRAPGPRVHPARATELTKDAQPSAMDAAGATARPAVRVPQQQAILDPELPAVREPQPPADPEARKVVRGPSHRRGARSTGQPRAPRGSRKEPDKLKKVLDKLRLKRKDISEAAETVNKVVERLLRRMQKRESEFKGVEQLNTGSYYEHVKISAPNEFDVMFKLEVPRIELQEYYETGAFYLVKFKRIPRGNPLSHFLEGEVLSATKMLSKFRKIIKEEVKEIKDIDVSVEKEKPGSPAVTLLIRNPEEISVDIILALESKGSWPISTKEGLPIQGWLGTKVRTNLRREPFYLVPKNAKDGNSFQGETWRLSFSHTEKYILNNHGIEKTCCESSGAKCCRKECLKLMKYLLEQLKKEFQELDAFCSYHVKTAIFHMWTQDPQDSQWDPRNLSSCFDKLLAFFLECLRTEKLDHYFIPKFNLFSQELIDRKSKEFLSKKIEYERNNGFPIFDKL
hcGAS inh: blocks human cGAS activity; inhibition, % at 12.5 µM; AID 1259398; actives 0.081% (n = 290,000); Q8N884; recombinant h-cGAS, ATP depletion, Kinase-Glo luminescence
NPYLR7 agonist: activates Aedes aegypti NPYLR7 receptor. actives 0.15% (n = 270,000). activation, % at 10 µM. AID 1259423. HEK293T NPYLR7/Galpha15, GCaMP6s calcium fluorescence; in the data active = activation above about 40%
Each line names hits and unclear results; the compound was inactive in the other large screens; ! = not active in a repeat. Cut-off read from the data, not from the text of the source, unless noted: active = inhibition above about 40%; inactive = the rest.

Cc1cc(C)c2c(c1)OC/C(=C\c1csnn1)C2=O	mcGAS inh 45
COc1cc(C=NN2C(=O)CSC2=S)cc(Br)c1O	none
COc1c(C)cnc(CN(C)C(=O)c2cc(CC(C)C)no2)c1C	none
Cc1nc(NS(=O)(=O)c2ccc(Br)s2)c2c3c(sc2n1)CCC3	none (no result: mcGAS inh)
Cc1cc(NC(=O)CCl)ccc1N1CCCC1	none
CCOC(=O)c1cc(-c2ccc(OC)cc2)n(C2CCN(C(=O)c3sc4ccccc4c3Cl)CC2)n1	none
COc1ccc(/C=C2\Oc3c(ccc4c3CN(C3CCS(=O)(=O)C3)CO4)C2=O)cc1 (configuration not stated)	NPYLR7 agonist 68
O=c1oc2c(-c3ccc(Br)cc3)cc(O)cc2s1	none
CC(=O)c1ccc(-n2c(=O)c3ccccc3c3ccccc3c2=O)cc1	none (no result: mcGAS inh)
COCc1nc(CN2CCCCC2c2nc3ccc(F)cc3[nH]2)no1 (configuration not stated)	none
C[C@@H](NC(=O)CN1Cc2ccc(N3CCOCC3)nc2C1=O)c1ccccc1	NPYLR7 agonist 61
COc1cc(NS(=O)(=O)NCc2ccccc2)cc(OC)c1	none (no result: mcGAS inh)
CC(C)P(=O)(c1c(F)c(F)nc(F)c1F)C(C)C	none
COc1ccc(C2=NN(c3nc(-c4ccccc4)c4cc(Br)ccc4n3)C(c3cccc([N+](=O)[O-])c3)C2)cc1 (configuration not stated)	none
Cc1ccc(N2CCN(C(=O)c3snc4c(=O)n(CC(C)C)c(=O)[nH]c34)CC2)c(C)c1	none (no result: mcGAS inh)
Clc1ccc(-c2noc(-c3ccco3)n2)cc1	none (no result: mcGAS inh)
CN(Cc1ccc(-n2cncn2)cc1)Cc1nc2ccccc2n1C	none (no result: mcGAS inh)
Nc1nnc(-c2ccccc2)o1	none (no result: mcGAS inh)
O=C1c2ccccc2-c2nc3nonc3nc21	mcGAS inh 53
CNC(=O)c1cnc(/C=C/c2cc(OC)c3c(c2)OCCO3)s1	none (no result: mcGAS inh)
CC1=C(C(=O)OC2CCCC2)C(c2ccc([N+](=O)[O-])cc2)NC(=O)N1C (configuration not stated)	none
O=c1oc2cc(O)ccc2cc1-c1nc2ccccc2o1	NPYLR7 agonist 216 (no result: mcGAS inh)
COC(=O)n1c(=O)oc2cc(S(=O)(=O)N3CCOCC3)ccc21	none (no result: mcGAS inh)
Cc1ccc(Cl)cc1-n1c(SCc2nc(C(=O)N[C@H]3CCCCNC3=O)cs2)nnc1-c1ccco1	none
CC(C)c1cc(C2CCCN2C(=O)c2cnn3c2CCCC3)no1 (configuration not stated)	none (no result: mcGAS inh)
Cc1nc2ccc(C(=O)N(C/C=C/c3ccccc3)CCO)cc2[nH]1	none
COc1cnc(-c2cccc(C(F)(F)F)c2)c(NC(=O)C(C)C)n1	none
CCN(CC)c1ccc2cc(C(N)=O)/c(=N\NC(N)=S)oc2c1	NPYLR7 agonist 130
CN(C)C(CNS(=O)(=O)c1cnc2c(c1)c(=O)[nH]c(=O)n2C)c1ccccc1Cl (configuration not stated)	none (no result: mcGAS inh)
CCOc1ccc(CN(Cc2cccc(C(F)(F)F)c2)Cc2nc(C(=O)NCC3CCCO3)co2)cc1 (configuration not stated)	none
CCN(CC)CCCC(C)Nc1c2ccc(Cl)cc2nc2ccc(OC)cc12 (configuration not stated)	hcGAS inh 64!, NPYLR7 agonist 67
COc1ccc(Br)cc1/C=C1/SC(=S)N(CC(=O)O)C1=O	none (no result: mcGAS inh)
O=C1/C(=C/c2cc3cc(Br)ccc3o2)Oc2c1ccc(O)c2CN1CCN(CCO)CC1	NPYLR7 agonist 71.9
CCN1CCN(C(=O)c2ccc(Cn3ccsc3=NC(=O)c3ccc(OC)c(OC)c3)o2)CC1	NPYLR7 agonist 45 (no result: mcGAS inh)
O=c1oc2cc(O)ccc2cc1-c1nnc(-c2ccccc2)o1	none
COCCN(Cc1ccco1)CC(O)COc1ccc(OC)cc1 (configuration not stated)	none
CCc1cccc2c(C(CC(=O)NCCCN3CCOCC3)c3ccc(OC)c(OC)c3)c[nH]c12 (configuration not stated)	mcGAS inh 68 (no result: NPYLR7 agonist)
COC(=O)C1=C(C)NC(C)=C(C(=O)OCC(C)C)C1c1ccccc1[N+](=O)[O-] (configuration not stated)	mcGAS inh 58
O=C(O)c1csc(CSc2nnc(-c3ccncc3)n2-c2cccc(C(F)(F)F)c2)n1	NPYLR7 agonist 49
COc1ccc(Nc2nnc(-c3cc4cc(Cl)ccc4oc3=O)s2)c(OC)c1	none
CCN(CC)CCCC(C)NC(=O)c1cc(-c2ccccc2Cl)nn1-c1ccc(OC)cc1 (configuration not stated)	none
COc1ccc(Cn2cnc3cnc(-c4cc(OC)c(OC)c(OC)c4)cc32)cc1OC	none
CC1=C(C(=O)OCC(C)C)C(c2ccccc2[N+](=O)[O-])NC(=O)N1C (configuration not stated)	none
O=C1c2ccccc2-c2nc3ccccc3nc21	none (no result: mcGAS inh)
Cc1cc2nnc(C(=O)N3CCC4(CC3)C(=O)NCN4c3ccccc3)c(C)n2n1	none (no result: mcGAS inh)
CC(Sc1nc(CC(=O)O)cs1)C(=O)Nc1cccnc1Cl (configuration not stated)	none (no result: mcGAS inh)
CCOC(=O)c1nn(CCC(C)C)c2c1CN(C(=O)CCc1cccs1)CC2	none
COc1ccc(Cn2cnc(-c3ccccc3)cc2=O)cc1	none
FC(F)(F)c1cc(-c2cccs2)nc2ncnn12	NPYLR7 agonist 95
Nc1ccc(-c2nc3cc(N)cc(Cl)c3o2)cc1	NPYLR7 agonist 118
Cc1cccc(CN(CC(O)COCC(C)C)CC2CCCO2)c1 (configuration not stated)	none
COc1ccc2c(c1)CCC(=Cc1cc(Br)ccc1OC)C2=O	none
CCCCN(CCO)CC(=O)N1CCCC1c1cccs1 (configuration not stated)	none (no result: mcGAS inh)
Cc1ccc(N2C(=O)NC(=O)/C(=C\c3ccc(N(C)C)o3)C2=O)cc1	none
CCCN1CCc2c(sc3c2c(NC(CC)CO)nc2nnnn23)C1 (configuration not stated)	NPYLR7 agonist 69.4 (no result: mcGAS inh)
CS(=O)(=O)NCc1ccc(Oc2ccccc2F)c(F)c1	none
CCN(CC)C(=O)[C@@H]1C[C@H](N)CN1C(=O)c1cnc(-c2ccccc2)nc1	none
CC(C)(C)CC(=O)NS(=O)(=O)c1cccc2ncccc12	none (no result: mcGAS inh)
Fc1ccc(-c2nnc(-c3ccc4c(c3)OCO4)o2)cc1	none (no result: mcGAS inh)
O=C(O)C(Cc1ccccc1)N1C(=O)/C(=C/c2ccc([N+](=O)[O-])cc2)SC1=S (configuration not stated)	mcGAS inh 54
Cc1ccc(-n2[nH]c(C(=O)Nc3ccnc4ccnn34)cc2=O)cc1	hcGAS inh 68.0
O=C1c2ccccc2-c2nn(CN3CCN(c4ccccc4)CC3)c3cccc1c23	NPYLR7 agonist 88
CCCCc1nc(N2CCN(C(=O)c3cccc(Cl)c3)CC2)c2c(-c3ccc4ccccc4c3)noc2n1	none
CC(C(=O)O)N1C(=O)/C(=C/c2ccc([N+](=O)[O-])cc2)SC1=S (configuration not stated)	none
Cc1c[nH]c(CN2CCOC(C(F)(F)F)C2)c(C)c1=O (configuration not stated)	none (no result: mcGAS inh)
COc1ccc(OC)c(NC(=O)Nc2c(C)nc3sccn3c2=O)c1	none
O=C(O)CN1C(=O)/C(=C2\SC(=S)NC2=O)c2ccccc21	mcGAS inh 103
Cc1ccc(Nc2nc(Nc3cccc(F)c3)nc3nccnc23)c(C)c1	NPYLR7 agonist 52 (no result: mcGAS inh)
COc1cc(OC)c(OC)cc1/C=C1/SC(=S)N(CC(=O)O)C1=O	NPYLR7 agonist 59
Cc1oc(-c2cccs2)nc1-c1nccn1Cc1noc(C(C)C)n1	none (no result: NPYLR7 agonist)
CCc1nc(Cl)c2c3c(sc2n1)CN(CC)CC3	none (no result: mcGAS inh)
CC(NC(=O)c1cn(-c2ccccc2)nn1)c1cn2ncsc2n1 (configuration not stated)	none (no result: mcGAS inh)
CC(C)=CCCC1(C)C=Cc2c(O)c3c(c(CC=C(C)C)c2O1)OC12C(=CCCC1C(C)(C)O[C@@]2(C/C=C(\C)C(=O)O)C(=O)O)C3=O (some centres not stated)	mcGAS inh 58, hcGAS inh 68 (no result: NPYLR7 agonist)
COc1ccc(C=C(C#N)C(=O)c2ccc(OC)cc2)cc1	none
O=C(N[C@@H]1CCCCC1NC(=O)C1CCN(C(=O)Cc2cccs2)CC1)c1ccc(F)cc1 (some centres not stated)	none
Fc1ccc(Oc2cc(N3CCN(Cc4ccc5c(c4)OCO5)CC3)ncn2)c(Cl)c1	none

Compound activity (PubChem)
